Screening data from PubChem BioAssay.
aSyn 5UTR act = Activators via SNCA 5'UTR binding, MLPCN; alpha-synuclein 5'UTR reporter, activators screen; hit rate 7.1% among 300,000; activity score, % (tested at 7.5 µM), hits read low; in the data active means activity score below about -60%
Each line names hits and unclear results; the compound was inactive in the other large screens. These entries were drawn from the full list.

O=C(NCCc1ccccc1)c1c(O)c2ccccc2[nH]c1=O	aSyn 5UTR act -119
c1csc(CSc2nnc3sc4ccccc4n23)c1	aSyn 5UTR act -81.2
COc1cc(OC)cc(C(=O)Nc2ccc3c(c2)OCCO3)c1	aSyn 5UTR act -122.8
COC(=O)c1ccc(NC(=S)Nc2ccccc2)cc1	aSyn 5UTR act -131
CN1C(=O)C2C=CC1C1C(=O)N(c3ccccc3)C(=O)C21 (stereo unspecified)	aSyn 5UTR act -302
C/C(=N\NC(=O)c1ccn(C)n1)c1cccc(NC(=O)c2ccc(C)s2)c1	aSyn 5UTR act -101
CCN(CC)CCN(C(=O)/C=C/c1cccs1)c1nc2ccc(C)cc2s1	aSyn 5UTR act -79
CC1(C)CC(=O)c2cnc(N3CCc4ccccc4C3)nc2C1	aSyn 5UTR act -218
NC(=O)c1ccccc1NC(=O)c1ccc2ccccc2c1	aSyn 5UTR act -139
CCn1cnc2cc(NCc3nc4ccccc4n3C)ccc21	aSyn 5UTR act -107.7
COc1ccc(OC(=O)Nc2ccccc2)cc1	aSyn 5UTR act -92
CCOC(=O)N1CCN(C(=O)c2ccc3oc(CCCc4ccccc4)nc3c2)CC1	aSyn 5UTR act -149.8
CCCOc1ccc(OCCSc2ncccn2)cc1	aSyn 5UTR act -167
CC(C)c1ccc(CNc2ncc(Br)cn2)cc1	aSyn 5UTR act -153.1
CNc1nc(C)nc(-c2ccccc2O)n1	aSyn 5UTR act -75
COc1ccc(Oc2nnc(C)c3ccccc23)cc1	aSyn 5UTR act -175
C/C(=N\Nc1cc(C)nc(-c2ccccc2O)n1)c1ccccc1	aSyn 5UTR act -64.8
COc1cccc(NC(=O)c2ccc(OC(F)(F)F)cc2)c1	aSyn 5UTR act -153
N/C(=N\OC(=O)c1ccc2ccccc2c1)c1ccccn1	none
Nc1ccc(S(=O)(=O)Nc2nccc(/C=C/c3ccc(Cl)cc3Cl)n2)cc1	aSyn 5UTR act -67
CC(C)(C)c1ccc(-c2csc(NNC3=NCCCCC3)n2)cc1	aSyn 5UTR act -78
CN(C)S(=O)(=O)Oc1cccc(C(=O)Nc2ccc(Cl)c(Cl)c2)c1	aSyn 5UTR act -185
COc1cccc(-c2cc(=O)c3cc(NC(=O)c4ccccc4)ccc3[nH]2)c1	none
Cc1nnc2n1N=CC=C(c1ccccc1)S2	aSyn 5UTR act -94
O=C(CC1NCCNC1=O)Nc1ccc(Cl)c(Cl)c1 (stereo unspecified)	aSyn 5UTR act -91.7
O=C(/C=C/c1ccc(O)cc1)c1ccc(O)cc1O	aSyn 5UTR act -244.3
C/C(=N\NC(=O)c1nn(C)c(C)c1Br)c1cccc(NC(=O)c2ccoc2C)c1	aSyn 5UTR act -71
c1ccc(-c2csc(NC3=NCCCCC3)n2)cc1	aSyn 5UTR act -99
NC(=O)c1ccsc1NC(=O)CSc1ccccc1F	aSyn 5UTR act -119
S=C1SCN(Cc2cccnc2)CN1Cc1cccnc1	aSyn 5UTR act -86
CCC(=O)c1ccc(N2CCCCCC2)c(F)c1	aSyn 5UTR act -133
O=C(Nc1nccs1)c1csc2c1CCCC2	aSyn 5UTR act -129
O=C(NCc1ccco1)c1ccc(-c2cccc(Cl)c2)o1	aSyn 5UTR act -74
COc1cccc(Nc2ncnc3c2cnn3-c2cccc(C)c2)c1	aSyn 5UTR act -137
CCC(=O)NC(=S)Nc1ccc(-c2nc3ccc(C)cc3s2)cc1	aSyn 5UTR act -238
Cc1cc(-c2nnc(SCC(=O)Nc3ccccn3)o2)no1	aSyn 5UTR act -72
Nc1c(C(=O)N2CCOCC2)sc2nc3c(cc12)CCCC3	none
COc1ccc(O)c(-c2cc(-c3cccs3)[nH]n2)c1	aSyn 5UTR act -125.5
CCN(CC)S(=O)(=O)c1ccc2c(c1)nc(-c1ccccn1)n2C	aSyn 5UTR act -73
C=C(C)Cn1cnc2c(oc3nc4c(cc32)CCCC4)c1=O	aSyn 5UTR act -85
O=C1c2ccccc2C(=O)N1CCOc1ccccc1Br	aSyn 5UTR act -71
O=C(Nc1ccc(F)cc1F)c1csc(-c2ccccc2)n1	aSyn 5UTR act -95.3
Cn1c(NCc2cccs2)nc2ccccc21	aSyn 5UTR act -63.5
O=C(Nc1nc2c(cc3c4c(cccc42)CC3)s1)c1ccccc1Cl	aSyn 5UTR act -65
Cc1c(C(=O)OCC(=O)N2C(C)CCCC2C)oc2ccccc12 (stereo unspecified)	aSyn 5UTR act -118
O=C(Nc1nc(-c2ccc(Cl)cc2)cs1)C1=COCCO1	aSyn 5UTR act -109
O=C(Nc1ccc(NC(=O)C2CCCCC2)nc1)c1ccco1	aSyn 5UTR act -101
COc1ccc(/C=C/C(=O)Nc2ccccc2C)cc1S(=O)(=O)N1CCOCC1	aSyn 5UTR act -86.7
COc1cccc(-c2cc(C(=O)NCc3ccco3)no2)c1	aSyn 5UTR act -97
O=C(Cc1cccs1)N/N=C/C=C\c1ccco1	aSyn 5UTR act -78
Cc1cc(C)nc(SC/C=C/c2ccccc2)n1	aSyn 5UTR act -89
C/C(=N\Nc1nnc2c3ccccc3n(C)c2n1)c1ccc(C)o1	aSyn 5UTR act -85
COc1ccc(C(=O)/C=C/c2cc(C(=O)O)cc3c2OCOC3)c(O)c1	aSyn 5UTR act -75.4
O=C(Nc1nc2c(s1)CCCC2=O)c1cnccn1	aSyn 5UTR act -88.2
Cc1cc2ccccc2n1CCNC(=O)c1ccccc1	aSyn 5UTR act -114.0
CCN(Cc1ccccc1)S(=O)(=O)c1ccc(C(=O)Nc2nnc(-c3ccccc3OC)o2)cc1	none
COc1cccc(C(=O)Nc2nnc(-c3ccccc3)s2)c1	aSyn 5UTR act -224
CCc1ccc2[nH]c(=O)c(CN(CCN(CC)CC)C(=O)Nc3ccccc3OC)cc2c1	aSyn 5UTR act -62.5
c1ccc(CCNCC2COc3ccccc3O2)cc1 (stereo unspecified)	aSyn 5UTR act -64.0
Nc1nc(Nc2ccccc2)sc1C(=O)c1ccccc1	aSyn 5UTR act -121
COc1cccc(N(C(=O)CCl)C(C(=O)NCCc2ccccc2)c2cccs2)c1 (stereo unspecified)	aSyn 5UTR act -112
CCOc1ccc(C(=O)Nc2cccc([N+](=O)[O-])c2)cc1Br	aSyn 5UTR act -137.8
COc1cc(C=O)c(Br)cc1OCc1ccc(C)cc1	aSyn 5UTR act -204
O=C(NC(=S)Nc1ccccc1Cl)c1ccco1	aSyn 5UTR act -112
Cc1c(C(=O)NCc2ccccn2)oc2ccc(Br)cc12	aSyn 5UTR act -131
COc1ccc(-c2nc(CS(=O)CC(=O)NCCCN3CCCC(C)C3)c(C)o2)cc1OC (stereo unspecified)	aSyn 5UTR act -101
CCCOC(=O)Nc1ccc(N2CCCCC2)cc1	aSyn 5UTR act -67
O=C(/C=C/c1ccccc1[N+](=O)[O-])c1ccccc1Br	aSyn 5UTR act -79
CC1=NN(C(N)=S)C(=O)C1N=Nc1ccc(Cl)cc1Cl (stereo unspecified)	aSyn 5UTR act -184
COc1ccc(Nc2ccc([N+](=O)[O-])cn2)cc1	aSyn 5UTR act -120
COc1ccc(-c2nc(-c3ccc(O)cc3O)cs2)cc1OC	aSyn 5UTR act -94
O=c1c2ccccc2cnn1CCOc1ccccc1	none
O=C(/C=C/c1ccc(F)cc1)NCCC1=CCCCC1	aSyn 5UTR act -105.3
Cc1c(NC(=O)c2ccc(Br)o2)cccc1C(=O)O	aSyn 5UTR act -86
CC1(C)CC(=O)C2=C(C1)c1c(ccc3ccccc13)NC2c1ccco1 (stereo unspecified)	aSyn 5UTR act -193.2
COc1ccc(-c2nc3ccc(C)cn3c2NCc2ccc3c(c2)OCO3)cc1	aSyn 5UTR act -119
Cc1ccc(/C=C/c2nc3ccccc3s2)s1	none
Cc1ccccc1Nc1nc(N)nc(COC(=O)c2cccn2C)n1	aSyn 5UTR act -122
CS/C(N)=N/C(=S)Nc1cccc(Cl)c1	aSyn 5UTR act -142.8
